VDR inhibitor: blocks the human vitamin D receptor; P11473; VDR-SRC2-3 peptide fluorescence polarization, 2 h; Potency, µM, usual class: inhibitors; actives 0.93% (n = 400,000); AID 504847
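After 23 nl compound addition and a short centrifugation, plates sat for 2 hours at ambient temperature; polarization of fluorescence then indicated loss of VDR binding to peptide SRC2-3.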
Pin1 inh: inhibitors of human Pin1; Q13526; Pin1 FP peptide displacement, HiFluor488, 10 min; Potency, µM (highest dose often 115 µM), usual class: inhibitors; actives 0.009% (n = 390,000); active means well fitted inhibition curve with a large enough effect in the polarisation, with a control signal flat, not every such curve was filed as active; inconclusive means small, poorly fitted or top-dose-only effect, or effect the other way, or a change in a side signal; inactive means no such curve, though single readings can be large or run the other way; the % refers to the polarisation
S-ASM inh: blocks human secretory acid sphingomyelinase. AID 504937. actives 0.006% (n = 340,000). Potency, µM (titrated, usually from 57.5 µM), usual class: inhibitors. P17405. placental ASM, HMU-PC fluorogenic substrate, 60 min
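Fluorogenic HMU-PC substrate (9 uM final) is turned over by placental ASM in 60 min at 37 C after a 10 min compound preincubation. Reaction ended by alkaline stop (pH 10), with fluorescence read at 386/447 nm.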
TDP1 inh: inhibitors of human tyrosyl-DNA phosphodiesterase TDP1; Potency, µM (top dose mostly 130 µM), hits mostly inhibitors; actives 0.28% (n = 350,000); AID 485290; recombinant TDP1, AlphaScreen DNA substrate cleavage; further: nearly all actives have a fitted effect of over 40% in size
Target sequence (Q9NUW8 whole entry, looked up): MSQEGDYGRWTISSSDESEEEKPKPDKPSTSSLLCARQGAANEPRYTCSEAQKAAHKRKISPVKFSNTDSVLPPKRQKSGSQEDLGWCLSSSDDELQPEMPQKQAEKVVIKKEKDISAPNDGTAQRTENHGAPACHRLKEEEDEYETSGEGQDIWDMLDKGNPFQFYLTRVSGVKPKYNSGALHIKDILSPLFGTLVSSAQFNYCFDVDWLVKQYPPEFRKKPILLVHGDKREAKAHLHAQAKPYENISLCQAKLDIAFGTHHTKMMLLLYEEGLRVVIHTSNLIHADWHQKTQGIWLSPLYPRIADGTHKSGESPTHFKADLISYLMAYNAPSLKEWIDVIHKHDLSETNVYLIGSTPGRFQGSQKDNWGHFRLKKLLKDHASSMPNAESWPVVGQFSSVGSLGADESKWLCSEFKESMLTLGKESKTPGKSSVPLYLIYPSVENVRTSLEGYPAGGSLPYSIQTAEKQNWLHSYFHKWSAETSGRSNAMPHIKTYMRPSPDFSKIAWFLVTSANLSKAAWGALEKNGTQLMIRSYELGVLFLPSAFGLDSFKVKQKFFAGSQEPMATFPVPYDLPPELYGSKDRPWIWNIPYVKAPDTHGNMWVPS
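Enzyme-compound mixtures sat 15 min at room temperature, followed by a 5 min reaction with 15 nM final substrate and 10 min with AlphaScreen beads. Recombinant human Tdp1 was used at 1 nM final.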
Tb PFK inh: inhibitors of T. brucei phosphofructokinase; O15648; T. brucei PFK, ADP-Glo luminescence; Potency, µM (doses to about 57.5 µM), hits mostly inhibitors; actives 0.17% (n = 330,000); AID 485367; further: nearly all actives have a fitted effect of over 60% in size
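1.25 nM PFK with 0.5 mM F6P and 0.1 mM ATP in 0.1 M TEA pH 8.0, 5 mM MgCl2, incubated 45 min at room temperature; ADP measured by ADP-Glo luminescence; compounds titrated up to 57 uM.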
PLK1 PBD inh: blocks phosphopeptide binding to human PLK1 polo-box domain | actives 2.8% (n = 360,000) | Plk1 PBD binding of FITC phosphopeptide, fluorescence polarization | Potency, µM, hits mostly inhibitors | P53350 | AID 720504; further: series mostly up to about 57 µM; nearly all actives have a fitted effect of over 65% in size
Of the large screens only hits and unclear results are named; the others gave an inactive call; ! = not active in a repeat. In the library only some 3.1% were active in any assay of this set; here they are far more common. Unless noted, the call rests on the fitted dose curve; in most records, active means well fitted curve in the direction sought with a large enough effect; inconclusive means small, poorly fitted or top-dose-only effect, or another doubt; inactive means no such curve, though single readings can be large; an effect the other way counts as inactive or inconclusive.

C=C(C)C(=O)Oc1ccc(N=Nc2ccc(C)cc2)ccc1=O	VDR inhibitor inconclusive, PLK1 PBD inh 21µM (no result: Pin1 inh, TDP1 inh, Tb PFK inh)
Oc1ccc(CNc2ccccc2)c2cccnc12	VDR inhibitor inconclusive, PLK1 PBD inh 7.5µM
CC(C)CCNC(=O)c1cccc(C(=O)NCCC(C)C)c1	Pin1 inh inconclusive, PLK1 PBD inh 24µM
Cc1ccc(NC(=O)CN2C(=O)S/C(=C\c3cccn3-c3cccc(C(=O)O)c3)C2=O)c(C)c1	TDP1 inh 50µM, PLK1 PBD inh 24µM (no result: Pin1 inh)
COc1cccc(OC)c1C(=O)Nc1ccc2c(c1)CCCN2S(=O)(=O)c1ccc(C)cc1	VDR inhibitor inconclusive, PLK1 PBD inh 11µM
CC(=O)Oc1ccc2nc(-c3ccco3)oc(=O)c2c1	VDR inhibitor inconclusive, PLK1 PBD inh 27µM (no result: TDP1 inh)
N#CC1C(=O)c2ccccc2C1c1ccccc1 (stereo not drawn)	VDR inhibitor 45µM, PLK1 PBD inh 30µM (no result: TDP1 inh, Tb PFK inh)
COc1ccc(-c2onc(C)c2C)cc1S(=O)(=O)Nc1ccc(OC(F)(F)F)cc1	none (no result: S-ASM inh, Tb PFK inh, PLK1 PBD inh)
Cc1ccc2nc(CCc3nc4ccc(C)cc4o3)oc2c1	VDR inhibitor inconclusive, PLK1 PBD inh 6µM
CCOC(=O)CNC(=O)C1CCCCC1	none (no result: S-ASM inh, Tb PFK inh, PLK1 PBD inh)
C=C(C)CNC(=S)Nc1sc2c(c1C(=O)OCC)CC(C)(C)OC2	VDR inhibitor inconclusive, PLK1 PBD inh 19µM
Oc1ccc2ccccc2c1CNc1ccccc1	VDR inhibitor 22µM, PLK1 PBD inh 3.4µM (no result: TDP1 inh, Tb PFK inh)
COc1cc(/C=C2/SC(=S)N(CC(=O)O)C2=O)ccc1OC(=O)c1cccs1	VDR inhibitor inconclusive, PLK1 PBD inh 24µM
CC(=O)Nc1ccc(NC(=O)C(C)c2cccc(C(=O)c3ccccc3)c2)cc1 (stereo not drawn)	none
CNc1nnc(Sc2ncccc2[N+](=O)[O-])s1	PLK1 PBD inh 15µM
Cc1ccc(CNC(=O)[C@]2(C(F)(F)F)C[C@H](CCc3ccccc3)CCCO2)o1	VDR inhibitor inconclusive (no result: S-ASM inh, Tb PFK inh, PLK1 PBD inh)
O=C(CNC(=O)c1cccc2ccccc12)OC(C(=O)Nc1cc(C(F)(F)F)ccc1Cl)c1ccccc1 (stereo not drawn)	none (no result: VDR inhibitor, S-ASM inh, Tb PFK inh, PLK1 PBD inh)
C=CCn1cccc(C(=O)Nc2ccc(Cl)cc2)c1=O	none (no result: TDP1 inh)
CCOc1cc(/C=C2\C(=O)NN(c3ccccc3)C2=O)cc([N+](=O)[O-])c1O	VDR inhibitor inconclusive, TDP1 inh inconclusive, Tb PFK inh inconclusive, PLK1 PBD inh 17µM (no result: Pin1 inh)
O=C(O)Cn1nc(-c2ccccc2)oc1=O	none
CCSC1(SCC)N=C(N)C2(C#N)C(c3ccccc3)NC3=C(CCC3)C12C#N (stereo not drawn)	Pin1 inh inconclusive
C=CCn1cccc(C(=O)Nc2cc(OC)c(OC)c(OC)c2)c1=O	PLK1 PBD inh 21µM
O=C(CC1C(=O)N(c2ccccc2)C(=O)N1Cc1ccc(F)cc1)Nc1cccc(F)c1 (stereo not drawn)	none (no result: S-ASM inh, Tb PFK inh, PLK1 PBD inh)
Cc1cccc(NS(=O)(=O)c2ccc3c(c2)OCC(C(=O)N2CCCC2)O3)c1C (stereo not drawn)	none (no result: S-ASM inh, Tb PFK inh, PLK1 PBD inh)
COc1ccccc1-c1nc2ccccc2n(CC(C)C)c1=O	PLK1 PBD inh 24µM (no result: VDR inhibitor, Pin1 inh, S-ASM inh, TDP1 inh, Tb PFK inh)
Cc1ccc2ccc(C(Nc3ccccn3)c3ccccc3)c(O)c2n1 (stereo not drawn)	VDR inhibitor inconclusive, PLK1 PBD inh inconclusive
CC[C@@H](C)[C@H](NC(=O)OC(C)(C)C)c1nnc(S(=O)(=O)Cc2cc(C)ccc2C)o1	VDR inhibitor 11µM, PLK1 PBD inh 6µM
COc1ccc(S(=O)(=O)Nc2ccc3c(c2)CCCN3S(=O)(=O)c2ccc(C)cc2)cc1F	none (no result: S-ASM inh, Tb PFK inh, PLK1 PBD inh)
O=C(NN1C(=O)/C(=C/C=C/c2ccco2)SC1=S)c1ccncc1	Pin1 inh inconclusive, Tb PFK inh inconclusive, PLK1 PBD inh 4.7µM (no result: TDP1 inh)
CC(=O)OCCNc1cc(Sc2nc3ccccc3[nH]2)c2nonc2c1[N+](=O)[O-]	VDR inhibitor 14.1µM, Pin1 inh inconclusive, Tb PFK inh inconclusive, PLK1 PBD inh 2.67µM
CCc1c(C)nc2ncnn2c1N1CCC(C(=O)NCc2cccc(OC)c2)CC1	VDR inhibitor inconclusive, PLK1 PBD inh 27µM
CC1(C)CC(=O)c2cc3c(nc2C1)CC(C)(C)CC3=O	none
CC(=O)Nc1ccc(Nc2nc(Nc3ccc(Cl)cc3)nc(N3CCOCC3)n2)cc1	none (no result: S-ASM inh, Tb PFK inh, PLK1 PBD inh)
